Where “and” joins values, the source holds several entries; their conditions need not be identical. Equal entries are not always repeated. Records with an inconclusive call do not appear. Calls of active or inactive are those of the source. Unless noted, calls come from the whole dose curve.

This is an account of results in PubChem BioAssay (NCATS).

For test [1], the target named is Phosphoglycerate kinase, glycosomal (Trypanosoma brucei brucei) (UniProt P07378). Nature of the test: qHTS Validation Assay to Find Inhibitors of Phosphoglycerate Kinase (AID 504547; active = well fitted curve in the direction sought with a large enough effect; an effect the other way counts as inactive or inconclusive;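 note: control wells lack PGK and mark full inhibition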). In outline:
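Compounds are pinned into the substrate/PGK mixture, and GAPDH (100nM final) is added to start the reaction by producing 1,3-BPG. After 60 minutes at room temperature, Kinase-Glo Plus is added and luminescence is measured 10 minutes later.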
Background: qHTS replaces the single test concentration by a dilution series.

Test [2] has as its target phosphoglycerate mutase (Leishmania major) (UniProt Q4Q090). Nature of the test: qHTS Validation Assay to Find Inhibitors of Phosphoglycerate Mutase (AID 504548; active = well fitted curve in the direction sought with a large enough effect; an effect the other way counts as inactive or inconclusive;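 note: end-point luminescence from Kinase-GloPlus after the PGAM reaction; series mostly up to about 58 µM; % is set by controls: 0 for no effect and ±100 for the full control effect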). To be noted: Potency: inhibition qHTS. In outline: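 Inhibition of L. major PGAM was assessed by Kinase-GloPlus luminescence following a 45-minute room-temperature reaction with enzyme at 1.25nM final.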
A short description of test [3]: qHTS for Inhibitors of ATXN expression: Validation of Cytotoxic Assay (AID 588349; active = well fitted curve in the direction sought with a large enough effect; an effect the other way counts as inactive or inconclusive; note: % is set by controls: 0 for no effect and ±100 for the full control effect). An outline of the steps:
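Cytotoxicity counter-screen: HEK293 cells exposed to compound titrations, 72 hr, 37 degrees C. Read-out is intracellular ATP (CellTiter Glo luminescence) as a viability measure.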

A short description of test [4]: qHTS for Inhibitors of ATXN expression: Validation (AID 588378; active = well fitted curve in the direction sought with a large enough effect; an effect the other way counts as inactive or inconclusive; note: nearly all actives have a fitted effect of over 75% in size; note: potency is the fitted concentration of half-maximal effect). An outline of the steps:
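Luciferase luminescence (Bright-Glo) from an ATXN2-FFLuc HEK293 line after 24 h compound exposure at 37 °C, preceded by a CellTiter-Fluor fluorescence viability read. Serial dilutions of a reference ATXN2 inhibitor and a luciferase inhibitor served as controls.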

Test [5] deals with Ubiquitin carboxyl-terminal hydrolase 1 (Homo sapiens) (UniProt O94782). The experiment in a line: Inhibitors of USP1/UAF1: Pilot qHTS (AID 504865; active = well fitted curve in the direction sought with a large enough effect; an effect the other way counts as inactive or inconclusive; note: nearly all actives have a fitted effect of over 35% in size; note: potency is the fitted concentration of half-maximal effect). An outline of the steps: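 Deubiquitinase activity followed as kinetic rhodamine fluorescence release from 150 nM Ub-Rho. 1 nM USP1/UAF1 with compound, after 15 min room-temperature preincubation, in HEPES pH 7.8 buffer containing TCEP, EDTA, BSA and Tween-20.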

In test [6] the target is Glucocorticoid receptor (Homo sapiens) (UniProt P04150). The experiment in a line: qHTS assay for small molecule agonists of glucocorticoid receptor signaling (AID 588532; active = well fitted curve in the direction sought with a large enough effect in the signal ratio, with a control signal flat; the % refers to the signal ratio;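 note: 100% = dexamethasone at 0.1 µM and 0% = DMSO only wells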). To be noted: HeLa MMTV-bla, beta-lactamase ratio, agonist, 18 h; stronger effect = higher value; percent of dexamethasone control, DMSO zero. In outline: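 Cells were plated and rested 3-5 h at 37 C, compounds were added in titration and incubated 18 h, then CCF4 substrate was loaded for 2 h at RT before reading blue/green fluorescence. EC50 came from Hill-equation fitting.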

For test [7], the target named is Peroxisome proliferator-activated receptor gamma (Homo sapiens) (UniProt P37231). The experiment in a line: qHTS assay for small molecule agonists of peroxisome proliferator-activated receptor gamma signaling (AID 588536; active = well fitted curve in the direction sought with a large enough effect in the signal ratio, with a control signal flat, not every such curve was filed as active; the % refers to the signal ratio). An outline of the steps: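 Using GeneBLAzer HEK293 cells, response was quantified by CCF4 fluorescence and normalized between basal DMSO (0%) and rosiglitazone 2 uM (100%); curves yielded half-maximal stimulation concentration and efficacy.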

In test [8] the target is Vitamin D3 receptor (Homo sapiens) (UniProt P11473). Nature of the test: qHTS assay for small molecule agonists of vitamin D receptor signaling (AID 588543). An outline of the steps: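 Agonist-mode beta-lactamase reporter: HEK293T VDR-UAS-bla cells in charcoal-stripped 2% FBS, compound series 16 h 37 C, CCF4 2 h RT. EC50 from Hill fit, scaled against DMSO and 50 nM calcitriol control.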

Test [9] can be described thus: qHTS assay for small molecule agonists of retinoid X receptor alpha signaling (AID 588544). The conditions noted are these: HEK293T RXRa-UAS-bla, beta-lactamase reporter, 18 h; 530 nm emission.
Test [10] has as its target Bile acid receptor (Homo sapiens) (UniProt Q96RI1). The experiment in a line: qHTS assay for small molecule antagonists of farnesoid X receptor signaling (AID 588526). Note: % is set by controls: 0 for no effect and ±100 for the full control effect. In outline:
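Antagonist mode: titrated compounds tested against chenodeoxycholic acid stimulation (normalized to 50 uM CDCA and DMSO) in GeneBLAzer HEK293T cells for 16 h. Beta-lactamase read by CCF4 fluorescence; IC50 from Hill fits.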

Test [11] has as its target Glucocorticoid receptor (Homo sapiens) (UniProt P04150). Nature of the test: qHTS assay for small molecule antagonists of glucocorticoid receptor signaling (AID 588533; active = well fitted inhibition curve with a large enough effect in the signal ratio, with a control signal flat, not every such curve was filed as active; the % refers to the signal ratio; note: potency is the fitted concentration of half-maximal effect). In outline: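 Antagonist-mode qHTS: compound titrations added to GRE-bla HeLa cells, then dexamethasone 2 nM final; 18 h, 37 C. CCF4 FRET fluorescence normalized to dexamethasone and DMSO; IC50 from Hill fit.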

A short description of test [12]: qHTS assay for small molecule antagonists of peroxisome proliferator-activated receptor delta signaling (AID 588535; active = well fitted inhibition curve with a large enough effect in the signal ratio, with a control signal flat, not every such curve was filed as active; the % refers to the signal ratio;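 for max response: cells co-treated with a PPAR-delta agonist as stimulator during compound exposure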). To be noted: HEK293T PPARd-UAS-bla, beta-lactamase FRET ratio, 18 h; 460 nm channel. An outline of the steps:
(§1)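 Beta-lactamase reporter read-out (405 nm excitation, 460/530 nm emission) after CCF4 loading for 2 hrs at RT. HEK293T PPAR-delta-UAS-bla cells, 2% charcoal/dextran FBS, compounds for 18 hrs at 37 C. Hill fit gave IC50 and efficacy.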

In test [13] the target is Peroxisome proliferator-activated receptor delta (Homo sapiens) (UniProt Q03181). Described as above. In outline: as §1
Test [14] concerns the target Peroxisome proliferator-activated receptor gamma (Homo sapiens) (UniProt P37231). The experiment in a line: qHTS assay for small molecule antagonists of peroxisome proliferator-activated receptor gamma signaling (AID 588537; active = well fitted inhibition curve with a large enough effect in the signal ratio, with a control signal flat, not every such curve was filed as active; the % refers to the signal ratio;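 note: reporter cells co-stimulated with 50 nM rosiglitazone agonist during compound treatment; % of control where 0% means no effect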). In outline: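 Read-out: CCF4 fluorescence (ex 405, em 460/530 nm) after 2 h at RT. Cells were HEK293 carrying a UAS-bla reporter and treated 16 h at 37 C with compound plus rosiglitazone (50 nM final). Normalized to rosiglitazone and DMSO.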

In test [15] the target is Vitamin D3 receptor (Homo sapiens) (UniProt P11473). Nature of the test: qHTS assay for small molecule antagonists of vitamin D receptor signaling (AID 588541).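 Note: receptor activated by calcitriol during compound treatment; series mostly up to about 77 µM; % is set by controls: 0 for no effect and ±100 for the full control effect.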 An outline of the steps: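 VDR-UAS-bla HEK293T cells in 2% charcoal-stripped FBS were stimulated with 1-alpha,25-dihydroxyvitamin D3 (3 nM final) plus compound for 16 h at 37 C. The beta-lactamase CCF4 readout was normalized to 50 nM agonist and DMSO, and Hill fits gave IC50.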

Test [16] has as its target Estrogen receptor (Homo sapiens) (UniProt P03372). The experiment in a line: qHTS assay for small molecule antagonists of estrogen receptor alpha signaling (AID 588513; active = well fitted curve in the direction sought with a large enough effect in the signal ratio, with a control signal flat, not every such curve was filed as active; the % refers to the signal ratio; note: % is set by controls: 0 for no effect and ±100 for the full control effect). An outline of the steps:
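Antagonist mode: inhibition of 0.5 nM 17-beta-estradiol-driven beta-lactamase reporter in HEK 293 ER-alpha-UAS-bla cells, 18 h at 37C, CCF4 readout after 2 h at RT. Normalised to estradiol and DMSO; titration fitted to Hill.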

Test [17] shares this target. The experiment in a line: qHTS assay for small molecule agonists of estrogen receptor alpha signaling (AID 588514).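 Note: 0% = vehicle only and 100% = reference agonist; nearly all actives have a fitted effect of over 70% in size.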 In outline: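 Read-out: CCF4 fluorescence from a beta-lactamase reporter in ER-alpha-UAS-bla HEK 293 cells after 18 hrs of compound exposure at 37 C. Normalized to 20 nM 17-beta-estradiol (100%) and DMSO (0%).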
Test [18] deals with Androgen receptor (Homo sapiens) (UniProt P10275). Nature of the test: qHTS assay for small molecule agonists of androgen receptor signaling (AID 588515; active = well fitted curve in the direction sought with a large enough effect in the signal ratio, with a control signal flat; the % refers to the signal ratio; note: % is set by controls: 0 for no effect and ±100 for the full control effect). The conditions noted are these: AR-UAS-bla HEK293, beta-lactamase ratio, agonist 16 h; stronger effect = higher value. An outline of the steps:
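Stimulation of an AR-responsive β-lactamase reporter in GripTite HEK293 cells was measured after 16 h compound exposure at 37 °C, via CCF4 fluorescence after 2 h RT. EC50 from Hill fits, normalized to R1881 at 30 nM.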

Chain of Vitamin D3 receptor (Homo sapiens) (P11473 whole entry, looked up): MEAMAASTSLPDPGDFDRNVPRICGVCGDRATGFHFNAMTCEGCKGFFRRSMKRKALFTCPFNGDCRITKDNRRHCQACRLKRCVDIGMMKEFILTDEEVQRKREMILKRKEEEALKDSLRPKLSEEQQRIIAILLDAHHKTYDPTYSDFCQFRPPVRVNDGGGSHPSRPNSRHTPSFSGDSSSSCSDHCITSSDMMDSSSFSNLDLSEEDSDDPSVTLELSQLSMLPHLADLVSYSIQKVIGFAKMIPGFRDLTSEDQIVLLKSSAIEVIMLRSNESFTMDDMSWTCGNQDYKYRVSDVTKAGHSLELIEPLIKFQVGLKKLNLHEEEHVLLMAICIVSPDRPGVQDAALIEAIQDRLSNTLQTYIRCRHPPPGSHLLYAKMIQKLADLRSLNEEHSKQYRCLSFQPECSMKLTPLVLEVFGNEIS
Chain of Peroxisome proliferator-activated receptor delta (Homo sapiens) (Q03181 whole entry, looked up): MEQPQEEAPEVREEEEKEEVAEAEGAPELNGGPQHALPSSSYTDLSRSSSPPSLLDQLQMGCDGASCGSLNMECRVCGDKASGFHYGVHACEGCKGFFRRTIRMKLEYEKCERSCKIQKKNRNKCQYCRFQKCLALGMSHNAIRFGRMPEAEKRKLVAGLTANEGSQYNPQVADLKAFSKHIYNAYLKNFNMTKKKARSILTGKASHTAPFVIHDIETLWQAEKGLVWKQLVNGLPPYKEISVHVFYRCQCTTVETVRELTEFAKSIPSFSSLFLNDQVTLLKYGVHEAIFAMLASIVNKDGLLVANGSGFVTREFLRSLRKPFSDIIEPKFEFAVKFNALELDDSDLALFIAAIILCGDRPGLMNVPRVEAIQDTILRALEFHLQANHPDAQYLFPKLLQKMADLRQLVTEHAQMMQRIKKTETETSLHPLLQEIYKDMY
Chain of Glucocorticoid receptor (Homo sapiens) (P04150 whole entry, looked up): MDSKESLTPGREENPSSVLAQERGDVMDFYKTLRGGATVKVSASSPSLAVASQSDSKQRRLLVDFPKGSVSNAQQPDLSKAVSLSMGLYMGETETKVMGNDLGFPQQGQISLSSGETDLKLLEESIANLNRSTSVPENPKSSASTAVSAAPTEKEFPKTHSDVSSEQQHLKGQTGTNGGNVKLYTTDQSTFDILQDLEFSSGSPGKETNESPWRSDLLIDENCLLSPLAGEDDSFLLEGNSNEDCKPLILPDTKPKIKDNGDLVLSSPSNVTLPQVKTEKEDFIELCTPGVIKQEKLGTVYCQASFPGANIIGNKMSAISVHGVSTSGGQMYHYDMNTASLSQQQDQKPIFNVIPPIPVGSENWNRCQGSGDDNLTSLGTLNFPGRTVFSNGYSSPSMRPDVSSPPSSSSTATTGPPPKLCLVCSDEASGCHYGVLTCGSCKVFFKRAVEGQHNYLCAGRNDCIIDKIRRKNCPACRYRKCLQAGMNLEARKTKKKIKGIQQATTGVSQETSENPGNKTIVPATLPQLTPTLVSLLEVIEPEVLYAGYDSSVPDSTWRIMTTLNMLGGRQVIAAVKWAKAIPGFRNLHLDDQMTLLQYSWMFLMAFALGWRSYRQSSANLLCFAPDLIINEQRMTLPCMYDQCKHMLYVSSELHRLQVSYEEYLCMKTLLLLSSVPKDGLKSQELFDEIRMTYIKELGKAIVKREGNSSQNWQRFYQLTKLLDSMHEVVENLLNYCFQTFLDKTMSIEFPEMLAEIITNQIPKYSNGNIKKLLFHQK
Chain of Ubiquitin carboxyl-terminal hydrolase 1 (Homo sapiens) (O94782 whole entry, looked up): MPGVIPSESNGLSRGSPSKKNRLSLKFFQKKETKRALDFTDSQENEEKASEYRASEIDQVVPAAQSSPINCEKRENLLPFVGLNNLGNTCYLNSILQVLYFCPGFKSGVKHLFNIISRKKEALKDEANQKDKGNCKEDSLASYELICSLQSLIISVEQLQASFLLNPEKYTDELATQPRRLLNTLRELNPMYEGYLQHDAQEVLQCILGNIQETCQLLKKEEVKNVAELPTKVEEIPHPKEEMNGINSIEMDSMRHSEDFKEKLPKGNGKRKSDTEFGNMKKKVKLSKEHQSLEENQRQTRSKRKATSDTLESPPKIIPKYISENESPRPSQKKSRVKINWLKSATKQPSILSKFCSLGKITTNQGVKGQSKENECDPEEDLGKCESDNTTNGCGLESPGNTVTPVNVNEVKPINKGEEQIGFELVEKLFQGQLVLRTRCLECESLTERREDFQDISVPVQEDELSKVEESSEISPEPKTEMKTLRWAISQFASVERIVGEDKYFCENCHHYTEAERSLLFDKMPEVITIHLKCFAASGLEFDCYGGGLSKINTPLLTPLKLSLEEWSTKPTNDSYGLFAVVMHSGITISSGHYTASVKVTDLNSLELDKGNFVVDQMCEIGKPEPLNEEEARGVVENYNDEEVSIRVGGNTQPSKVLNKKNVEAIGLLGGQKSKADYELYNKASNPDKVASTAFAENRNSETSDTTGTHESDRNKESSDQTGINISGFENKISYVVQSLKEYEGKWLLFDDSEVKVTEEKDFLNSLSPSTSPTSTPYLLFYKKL
Chain of Peroxisome proliferator-activated receptor gamma (Homo sapiens) (P37231 whole entry, looked up): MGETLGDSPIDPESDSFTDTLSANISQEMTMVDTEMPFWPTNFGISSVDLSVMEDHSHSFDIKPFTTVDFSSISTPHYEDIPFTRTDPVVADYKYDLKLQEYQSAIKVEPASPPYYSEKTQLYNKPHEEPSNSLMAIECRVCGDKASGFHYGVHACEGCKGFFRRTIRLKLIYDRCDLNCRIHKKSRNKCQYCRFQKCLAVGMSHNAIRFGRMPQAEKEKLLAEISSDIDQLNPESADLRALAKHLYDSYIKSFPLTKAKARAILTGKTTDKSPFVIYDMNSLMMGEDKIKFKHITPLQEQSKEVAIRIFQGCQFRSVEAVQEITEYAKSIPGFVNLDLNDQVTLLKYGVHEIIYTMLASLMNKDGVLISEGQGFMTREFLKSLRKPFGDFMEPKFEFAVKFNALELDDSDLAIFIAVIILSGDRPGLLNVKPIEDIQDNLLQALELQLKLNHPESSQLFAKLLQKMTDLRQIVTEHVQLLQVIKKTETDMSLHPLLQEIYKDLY
Chain of Estrogen receptor (Homo sapiens) (P03372 whole entry, looked up): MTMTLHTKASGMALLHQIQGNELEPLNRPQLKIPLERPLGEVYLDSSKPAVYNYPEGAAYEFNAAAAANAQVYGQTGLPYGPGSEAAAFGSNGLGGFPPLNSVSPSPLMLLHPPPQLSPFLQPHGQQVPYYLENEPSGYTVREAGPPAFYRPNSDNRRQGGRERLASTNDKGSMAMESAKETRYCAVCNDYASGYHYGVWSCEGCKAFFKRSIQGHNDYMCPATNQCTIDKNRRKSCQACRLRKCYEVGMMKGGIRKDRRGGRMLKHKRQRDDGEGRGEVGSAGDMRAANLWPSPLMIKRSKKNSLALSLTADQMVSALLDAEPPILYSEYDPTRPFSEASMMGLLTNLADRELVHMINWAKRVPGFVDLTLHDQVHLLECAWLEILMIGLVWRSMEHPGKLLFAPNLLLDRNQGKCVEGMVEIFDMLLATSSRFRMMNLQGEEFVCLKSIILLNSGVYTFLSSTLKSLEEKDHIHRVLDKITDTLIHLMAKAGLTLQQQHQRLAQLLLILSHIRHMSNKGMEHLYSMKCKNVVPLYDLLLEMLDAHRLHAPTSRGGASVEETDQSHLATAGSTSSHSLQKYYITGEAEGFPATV
Chain of phosphoglycerate mutase (Leishmania major) (Q4Q090 1-553): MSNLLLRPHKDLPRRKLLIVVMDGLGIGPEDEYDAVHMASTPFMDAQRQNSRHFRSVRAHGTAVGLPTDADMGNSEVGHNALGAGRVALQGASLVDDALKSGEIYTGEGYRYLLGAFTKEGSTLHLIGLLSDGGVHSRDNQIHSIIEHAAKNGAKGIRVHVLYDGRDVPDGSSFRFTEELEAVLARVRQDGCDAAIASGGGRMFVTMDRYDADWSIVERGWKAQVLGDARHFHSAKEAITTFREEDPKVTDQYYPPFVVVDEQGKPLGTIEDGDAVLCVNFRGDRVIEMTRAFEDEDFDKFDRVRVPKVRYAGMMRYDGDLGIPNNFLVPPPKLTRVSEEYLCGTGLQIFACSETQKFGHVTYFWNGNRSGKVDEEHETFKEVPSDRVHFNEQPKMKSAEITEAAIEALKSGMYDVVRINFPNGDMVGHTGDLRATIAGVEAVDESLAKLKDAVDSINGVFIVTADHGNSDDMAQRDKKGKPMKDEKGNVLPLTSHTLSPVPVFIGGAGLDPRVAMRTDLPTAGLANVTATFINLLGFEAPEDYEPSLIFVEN
Chain of Phosphoglycerate kinase, glycosomal (Trypanosoma brucei brucei) (P07378 whole entry, looked up): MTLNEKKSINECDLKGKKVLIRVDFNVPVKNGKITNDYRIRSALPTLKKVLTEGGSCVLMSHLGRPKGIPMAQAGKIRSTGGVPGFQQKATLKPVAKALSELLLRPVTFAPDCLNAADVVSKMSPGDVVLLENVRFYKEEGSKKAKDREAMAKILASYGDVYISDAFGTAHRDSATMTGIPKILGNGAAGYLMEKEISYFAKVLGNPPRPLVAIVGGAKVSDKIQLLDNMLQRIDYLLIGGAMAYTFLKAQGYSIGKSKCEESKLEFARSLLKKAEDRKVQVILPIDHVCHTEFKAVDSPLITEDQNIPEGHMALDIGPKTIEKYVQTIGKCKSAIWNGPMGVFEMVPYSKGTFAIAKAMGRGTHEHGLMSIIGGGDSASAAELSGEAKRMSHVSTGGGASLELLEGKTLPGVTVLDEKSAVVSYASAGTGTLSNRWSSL
Chain of Bile acid receptor (Homo sapiens) (Q96RI1 whole entry, looked up): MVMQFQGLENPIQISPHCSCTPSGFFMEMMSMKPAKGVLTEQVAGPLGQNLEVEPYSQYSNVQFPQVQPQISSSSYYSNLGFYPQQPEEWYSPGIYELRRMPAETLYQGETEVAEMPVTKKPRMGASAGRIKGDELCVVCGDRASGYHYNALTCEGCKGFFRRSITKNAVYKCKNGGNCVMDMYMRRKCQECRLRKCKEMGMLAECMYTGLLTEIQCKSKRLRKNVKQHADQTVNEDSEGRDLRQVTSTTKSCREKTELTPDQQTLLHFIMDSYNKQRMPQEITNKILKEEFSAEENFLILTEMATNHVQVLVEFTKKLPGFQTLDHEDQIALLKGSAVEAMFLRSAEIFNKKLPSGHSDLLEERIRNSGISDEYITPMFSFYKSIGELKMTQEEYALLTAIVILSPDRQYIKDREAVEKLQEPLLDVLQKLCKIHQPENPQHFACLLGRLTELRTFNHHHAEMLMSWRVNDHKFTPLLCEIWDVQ

Consider `NC(CCCP(=O)(O)O)C(=O)O` (stereo not drawn), for which the Potency entry in test [1], in test [2], in test [3] and in test [4] was “inactive” each time.
On to `CCCCCCCCc1ccc(-c2ccc(C(=O)O)cc2)cc1`, for which the Potency result in test [1], in test [2], in [3] and in test [4] was “inactive” each time. In test [5], the Potency is 50.1 µM (active).
In the case of `O=C1C(SCCO)=C(SCCO)C(=O)c2ccccc21`, the Potency in [4] was 4.47 µM (active).
With `CO/N=C(\C(=O)N[C@@H]1C(=O)N2C(C(=O)O)=C(COC(C)=O)CS[C@H]12)c1csc(N)n1`, the Potency result in test [4] was “inactive”.
For the molecule `Oc1ccccc1O`, in test [6], the activation is -6.14% (inactive). In addition, the outcome in test [7] and in test [8] was inactive. Further, the max response in test [9] is 7.41%.
For `S=c1[nH]c2ccccc2s1`, the Potency entry in [5], in test [11], in [13] and in test [14] was “inactive” each time. For the same molecule, the outcome in test [10], in test [15] and in test [8] was inactive. Moreover, the activation in [6] was -4.66% (inactive) and -1.91% (inactive). The max response in test [12] was 9.56%; in test [9], -3.92%.
As to `O=c1cc(-c2ccccc2)oc2ccccc12`, the molecule was called inactive in [16], in test [7], in [15] and in test [8]. Besides, the Potency result in [17] and in test [13] was “inactive” throughout. Further, the activation was -23.6% (inactive) and -8.95% (inactive) in [18]; -9.59% (inactive) and -14.8% (inactive) in [6]. In addition, the max response in test [12] worked out at 43.6%; in test [9] it was 18.8%.
With `CC1(C)S[C@@H]2[C@H](NC(=O)[C@H](N)c3ccccc3)C(=O)N2[C@H]1C(=O)O`, the call in test [7] was inactive. In addition, in test [9], the max response is -24.6%.
Turning to `C#C[C@]1(O)CC[C@H]2[C@@H]3CCc4cc(O)ccc4[C@H]3CC[C@@]21C`, in test [6], the activation is -1.88% (inactive). Moreover, the Potency in test [11] is 10 µM (active) and 12.6 µM (active). The max response in test [12] was -35.1% and -42.8%. For the same molecule, the Potency entry in test [13] is “inactive”.
As for `N.N.O=C(O)C1(C(=O)O)CCC1.[Pt]`, the Potency in test [5] was 28.2 µM (active). In addition, the Potency result in [4] is “inactive”.
Regarding `Nc1ccc(O)c([N+](=O)[O-])c1`, the outcome in test [16], in test [15] and in test [8] was inactive. The Potency result in test [17], in test [11], in test [13] and in test [14] was “inactive” throughout. The activation in test [6] is 3.32% (inactive). Further, the max response is 41.6% and 11.8% in test [12]; -11.3% in [9].
For `O=C(O)[C@H](O)[C@@H](O)[C@H](O)[C@H](O)CO`, the Potency result in [5], in test [13] and in test [14] was “inactive” each time. Moreover, the max response in [12] was 8.66%; in test [9], -12.4%. In addition, the result in test [7], in test [15] and in [8] was inactive.
Regarding `Cc1c(Nc2ncccc2C(=O)O)cccc1C(F)(F)F`, the Potency result in [5] was “inactive”.
`COc1ccc(NC(=O)/C=C/c2ccc(Cl)cc2)cc1`: the Potency result in test [4] was “inactive”.
For `N=C1N=C(N)c2cc3ccccc3cc21`, the result in [16], in test [15] and in test [8] was inactive. In addition, the activation in test [6] was 0.184% (inactive). Besides, in test [9], the max response came to 12.6%.
